The structures appear in SMILES notation. Where “and” joins values, the source holds several entries; their conditions need not be identical. Equal values may be shown once.

These results are taken from PubChem BioAssay AID651598 (Sanford-Burnham Center for Chemical Genomics, 2012).

The target in the assay is Apelin receptor (Homo sapiens) (UniProt P35414). As to the kind of experiment: APJ beta-arrestin recruitment blockade alongside CXCR6 – cell-based, DiscoveRx, panel, CHO-K1, counter-screen for CXCR6 antagonist project, SAR follow-up (AID 651598). The conditions noted are these: CHO-K1 PathHunter beta-arrestin luminescence, antagonist mode; run 1, at 80 µM (top of the series).
Chain of Apelin receptor (Homo sapiens) (P35414 whole entry, looked up): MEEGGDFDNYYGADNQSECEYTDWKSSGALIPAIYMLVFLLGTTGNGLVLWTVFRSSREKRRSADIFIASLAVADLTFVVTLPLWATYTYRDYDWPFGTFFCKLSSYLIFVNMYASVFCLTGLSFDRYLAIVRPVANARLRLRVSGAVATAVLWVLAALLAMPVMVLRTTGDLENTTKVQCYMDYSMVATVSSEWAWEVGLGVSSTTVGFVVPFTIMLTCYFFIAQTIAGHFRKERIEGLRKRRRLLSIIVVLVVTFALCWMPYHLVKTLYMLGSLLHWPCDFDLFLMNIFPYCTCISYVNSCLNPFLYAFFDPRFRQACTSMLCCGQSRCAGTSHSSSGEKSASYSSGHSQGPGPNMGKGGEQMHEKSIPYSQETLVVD
Turning to `COc1cc(C(=O)NC2CC3CCCC(C2)N3CC(=O)Nc2ccccc2)cc(OC)c1OC` (stereo not drawn), the inhibition was -17.1% and -7.52% and 20.1%.
As for `COc1cc(C(=O)NC2CCN(CC(=O)Nc3ccccc3)CC2)cc(OC)c1OC`, the figure is -17.6%; as for `COc1cc(C(=O)NC2CC3CCC(C2)N3CC(=O)Nc2ccccc2)cc(OC)c1OC` (stereo not drawn), 15.6% and 6.78%.
